High-throughput results as filed in PubChem.
Rows were chosen to be rich in hits. Some 15% of all compounds tested hit in one or more screens of this group.
RORg inh = qHTS for inhibitors of ROR gamma transcriptional activity; Nuclear receptor ROR-gamma (Mus musculus), P51450; Drosophila S2 Gal4-RORgamma UAS-luciferase reporter, 20 h; Potency, µM (top dose mostly 53.6 µM), for the others: at the top dose activity change, negative = inhibition, actives largely listed as inhibitors; 5.4% of 310,000 active; AID 2551, 2010; further: nearly all actives have a fitted effect of over 60% in size
Target sequence (P51450 whole entry, looked up, the tested form may be a part): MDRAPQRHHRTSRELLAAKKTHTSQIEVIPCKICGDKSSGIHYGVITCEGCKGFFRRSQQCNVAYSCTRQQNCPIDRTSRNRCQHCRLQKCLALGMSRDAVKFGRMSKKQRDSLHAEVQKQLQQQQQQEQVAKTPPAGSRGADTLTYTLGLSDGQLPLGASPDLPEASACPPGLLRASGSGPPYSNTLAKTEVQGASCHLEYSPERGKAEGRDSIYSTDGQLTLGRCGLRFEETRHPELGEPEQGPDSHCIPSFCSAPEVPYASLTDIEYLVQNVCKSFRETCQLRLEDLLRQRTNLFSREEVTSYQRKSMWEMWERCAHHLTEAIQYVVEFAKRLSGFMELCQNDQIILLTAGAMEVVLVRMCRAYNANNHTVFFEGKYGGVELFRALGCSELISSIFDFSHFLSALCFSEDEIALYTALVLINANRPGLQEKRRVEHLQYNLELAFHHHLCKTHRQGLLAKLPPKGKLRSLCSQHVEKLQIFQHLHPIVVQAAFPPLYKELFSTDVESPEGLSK
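In this cell-based reporter format, copper sulfate (700 uM final) drives Gal4–ROR gamma fusion expression from a metallothionein promoter in Drosophila Schneider cells; compounds preincubated 1 hr, reporter read after 20 hr at ambient temperature.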
ELG1 repair inh = qHTS screen for small molecules that inhibit ELG1-dependent DNA repair in human embryonic kidney (HEK293T) cells expressing luciferase-tagged ELG1; 2.3% of 330,000 active; HEK293T ELG1-luciferase reporter, luminescence, 16 h; DNA damage induced by 5-fluorouridine; Potency, µM (doses to about 46.1 µM), without a hit: at the top dose activity change, negative = inhibition, usual class: inhibitors; further: nearly all actives have a fitted effect of over 55% in size
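5-Fluorouridine DNA damage + compound/DMSO, 2,000 cells/well, 16 h, 37 °C/5% CO2. ONE-Glo, 30 min RT, luminescence. Readout = decrease in reporter signal.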
DT40 TDP1 CPT = qHTS for Inhibitors of human tyrosyl-DNA phosphodiesterase 1 (TDP1): qHTS in cells in presence of CPT; chicken DT40 Tdp1-/-;hTDP1 cells + 20 nM CPT, ATP luminescence, 48 h; Potency, µM (top dose mostly 46.2 µM), without a hit: at the highest dose activity change, negative = growth inhibition, actives largely listed as inhibitors; 12% of 420,000 active; AID 686979, 2013; further: nearly all actives have a fitted effect of over 55% in size
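Chicken DT40 Tdp1-/- cells complemented with human TDP1, 400 cells/well, exposed to compounds plus 20 nM camptothecin for at least 48 h at 37 C; viability read as ATP content by CellTiter-Glo luminescence.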
Gal4-VP16 FLuc = VP16 counterscreen qHTS for inhibitors of ROR gamma transcriptional activity; Drosophila S2 Gal4-VP16 UAS-luciferase, luminescence, 20 h; 3.5% of 310,000 active; AID 2546, 2010; Potency, µM (titrated, usually from 53.6 µM), for inactives: at the highest dose activity, negative = inhibition, actives largely listed as inhibitors;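 further: Gal4-VP16 expression switched on by copper sulfate through the metallothionein promoter; nearly all actives have a fitted effect of over 50% in size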
12-LOX inh = Primary qHTS assay for inhibitors of human arachidonate 12S-lipoxygenase (ALOX12): Round 2 | 1.1% of 580,000 active | Potency, µM (top dose mostly 108 µM), for inactives: at the top dose activity change, negative = inhibition, actives largely listed as inhibitors | AID 1671190, 2021 | purified 12hLO, xylenol orange hydroperoxide absorbance | Polyunsaturated fatty acid lipoxygenase ALOX12 (Homo sapiens), P18054
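Hydroperoxide product was detected by ferrous iron/xylenol orange as the 573 to 405 nm absorbance ratio. Arachidonic acid at 40 uM (final) was turned over for 30 min at room temperature by 150 nM human 12hLO, pH 7.0 Hepes buffer, after 15 min compound preincubation.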
DT40 TDP1 no CPT = qHTS for Inhibitors of human tyrosyl-DNA phosphodiesterase 1 (TDP1): qHTS in cells in absence of CPT; 15% of 420,000 active; AID 686978, 2013; Potency, µM (highest dose often 46.2 µM), inactives show at the top dose activity change, negative = growth inhibition, most hits filed as inhibitors; DT40 Tdp1-/- hTDP1 cells, no CPT, ATP luminescence, 48 h; further: nearly all actives have a fitted effect of over 55% in size
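Compound effects on proliferation are scored in DT40 Tdp1-/-;hTDP1 cells in the absence of CPT. ATP levels (CellTiter-Glo luminescence) are recorded after a ≥48 hr, 37 °C incubation.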
Numbers without * were called inactive; ? = inconclusive; / = not tested or not shown; ! = not active in a repeat; [ ] = dose if it differs, or a comment. The call rests on the fitted dose curve; in most records, active means well fitted curve in the direction sought with a large enough effect; inconclusive means small, poorly fitted or top-dose-only effect, or another doubt; inactive means no such curve, though single readings can be large; an effect the other way counts as inactive or inconclusive. On the % scale 0 is the no-effect control and ±100 the full control effect; potency means the concentration at half of the fitted maximal effect.

SMILES	RORg inh	ELG1 repair inh	DT40 TDP1 CPT	Gal4-VP16 FLuc	12-LOX inh	DT40 TDP1 no CPT
CCc1cccc(OCC(=O)c2ccc3c(c2)N(CC(=O)NCCCOC)C(=O)CO3)c1	/	/	/	/	39%	/
CCOc1ccc(CCNC(=O)c2ccc(Cl)c(S(=O)(=O)N3CCOCC3)c2)cc1OCC	/	16µM*	21µM*	/	-21%	23µM*
O=C(C1CCCC1)N1CCC(CCOc2ccccc2F)C1 (stereo not drawn)	/	/	/	/	41%	/
N#CC1=C2SC=C(c3ccc(Br)cc3)N2CCCC1=O	?	?	?	6%	?	23µM*
O=C(Cc1cccc(F)c1)N1CCC2(CC1)CN(c1ncccn1)CC2CO (stereo not drawn)	/	/	/	/	20%	/
CCCn1nnnc1CN1CCC(C(=O)c2ccc3c(c2)OCCO3)CC1	/	/	/	/	0%	/
Cc1cc(C)cc(CC(Cc2nc3ccccc3[nH]2)c2nc3ccccc3[nH]2)c1 (stereo not drawn)	11µM*	?	?	11µM*	0%	26µM*
CN(Cc1cccc(F)c1)C(=O)c1ccc(S(=O)(=O)N2CCCCCC2)cc1	/	21µM*	?	/	7%	?
COc1cccc(CCc2ccccc2OCC[C@@H]2C[C@@H](O)CN2C)c1	7.1µM*	/	/	3%	0%	/
CC(=O)NC1(C)CN(Cc2ccc(-c3ccccc3OCc3ccccc3)s2)C1	/	/	/	/	-8%[176 µM]	/
Cc1cc(Nc2ccccc2C)nc(-n2nc(C)cc2C)n1	/	/	4.6µM*	/	2%	5.2µM*
CC(C)C(=O)Nc1cccc(-c2cn3ccccc3n2)c1	-36%	?	-9%	-12%	-19%	1%
Cc1[nH]c2ccccc2c1C1N2CC3(C)CN1CC(C)(C2)C3=O (stereo not drawn)	/	/	-15%	/	0%	-13%
Cc1ccsc1/C=N/n1c(-c2cc(-c3ccccc3)n[nH]2)n[nH]c1=S	2.8µM*	20%	?	?	?	?
Cc1nc(-c2ccccc2)sc1C(=O)NS(=O)(=O)c1ccc(CN2CCN(c3ccccc3)CC2)cc1	/	/	3%	/	32µM*	0%
CCc1ccccc1NC(=O)c1cc2c(s1)CN(C(C)C)C2	/	/	/	/	325%	/
CC1(C(=O)NCc2ccc3c(c2)OCO3)CCCCC(=O)N1 (stereo not drawn)	/	/	/	/	3%	/
COc1cc(Cl)c(C)cc1-n1cc(C(=O)c2cc(Cl)ccc2O)cc(C#N)c1=O	/	/	/	/	-2%	/
CC(=O)c1cccc(NS(=O)(=O)c2ccc(N/C=C\C(=O)c3ccc(C)cc3)cc2)c1	-35%	?	?	?	0%	3.7µM*
COc1cc(OC)c(NC(=O)CCc2ccccc2)cc1Cl	12%	5%	-6%	5%	-4%	-14%
Cn1c(=O)[nH]c(=O)c2c1nc(N1CCN(Cc3ccccc3F)CC1)n2CCCc1ccccc1	/	/	/	/	-3%	/
O=C(O)C(c1c[nH]c2ccc(Cl)cc12)N1CCc2ccccc2C1 (stereo not drawn)	/	/	/	/	-5%	/
Cc1ccc(C)c(NC(=O)c2ccc(S(=O)(=O)N(C)CC3CCCO3)cc2)c1 (stereo not drawn)	/	/	?	/	35%	?
Cc1ccc(-c2noc(-c3cc4ccccc4oc3=O)n2)cc1	9%	?	1%	1%	-6%	-25%
CC1(C)CC2=C(CO1)C(=S)NC(c1ccccc1)N2CC1CCCO1 (stereo not drawn)	16µM*	6%	-11%	?	?	?
SMILES	RORg inh	ELG1 repair inh	DT40 TDP1 CPT	Gal4-VP16 FLuc	12-LOX inh	DT40 TDP1 no CPT
NS(=O)(=O)c1ccc(CCNc2ncnc3c2cnn3-c2ccccc2)cc1	/	/	/	/	6%	/
COc1cc2c(cc1OC)C(=S)NC1(CCCC1)C2	2µM*	-11%	11%	14µM*	?	-15%
O=C(CSc1nc(-c2ccccc2)nc2ccccc12)Nc1nccs1	11µM*	1%	?	?	12%	-10%
COc1cccc(CN2CC(C(=O)N3CCN(c4ccc(Cl)cc4)CC3)CCC2=O)c1 (stereo not drawn)	-2%	-13%	23µM*	7%	104%	21µM*
Cc1cccc(NC(=O)CCc2ccccc2)c1	6%	?	-13%	-11%	-3%	-3%
O=C1c2ccccc2-c2n[nH]c(=O)c3ccc(N4CCCCC4)c1c23	35%	?	9.2µM*	-12%	7%	9.2µM*
O=C(CCN1C(=O)c2ccccc2C1=O)Nc1cccc(O)c1	-9%	-4%	11%	0%	0%	-11%
CCN(CC)S(=O)(=O)c1ccc(F)c(C(=O)NCC2COc3ccccc3O2)c1 (stereo not drawn)	/	/	/	/	-2%	/
O=C(Nc1cc(Cl)ccc1Cl)C1(c2cccs2)CCOCC1	/	/	16µM*	/	-16%	21µM*
O=S(=O)(Nc1nc2ccccc2nc1Nc1ccccc1Br)c1cccs1	/	/	/	/	-28%	/
O=C1OC[C@H]2CCCN2C(=O)[C@@H](CC(=O)N(CCO)Cc2ccccc2)C/C=C\C[C@H]1Cc1ccc(F)cc1	/	-29%	13µM*	/	?	18µM*
COc1ccccc1N=C1NC(=O)/C(=C/c2ccc(N(C)C)cc2)S1	?	?	2.1µM*	?	29%	1.8µM*
CCn1c(SCc2nc(-c3ccccc3)oc2C)nc2c(=O)[nH]cnc21	/	/	/	/	7%	/
CCc1cc(C(=O)O)c2c(c1)C(C)CC(C)(C)N2 (stereo not drawn)	/	/	/	/	-36%	/
O=C(CC1C[C@H](C(=O)N2CCCCC2)[C@@]2(CCc3ccccc3)c3[nH]c4ccccc4c3CCN2C1=O)NCCCn1ccnc1 (stereo partly drawn)	/	-4%	?	/	16%	?
CC(C)N1CCN(Cc2ccc3c(c2)Cc2ccccc2-3)CC1CCO (stereo not drawn)	-11%	3%	?	-3%	9%	23µM*
